This passage reports outcome results from PubChem BioAssay AID504882 (Broad Institute, 2011).

Screen size: about 1,200 compounds; about 290 (24%) were called active. Another 9% or so got no clear call; they are omitted. The rule behind the calls is not given here. Only a sample is shown. Results with a measured potency or affinity are listed apart.

This assay can be described thus: cytotoxicity in EBV lymphoblastoid cells, dose response, cytotoxicity control, cell-based, plate reader, cherry-picks, set 2 (AID 504882). The note with it: EBV lymphoblastoid cells (LCL) viability; series mostly up to 19.5 µM.
For `Cn1ncc(Cl)c1C(=O)NC1CCCC1`, the result was inactive. As to `CCN(CC)c1ccc(NC(=O)c2cccc(F)c2)c(C)c1`, the result was inactive.

Regarding `CN(C)c1cccc(C(=O)N/N=C/c2ccccc2F)c1`, the molecule was classed as inactive. Turning to `COCCn1c(SCC(=O)N2CCc3ccccc32)nc2c(c1=O)SC(C)C2` (stereo unspecified), the call was inactive. As for `Cc1cc(C)n(C2CCCCC2OC(=O)c2ccccc2F)n1` (stereo unspecified), the call was inactive. In the case of `O=C(c1ccc(Cl)cc1)N1CCN(CCOc2ccccc2)CC1`, the molecule was classed as inactive.

For the molecule `CNC(=S)N1N=C(c2cccs2)CC1c1ccc(F)cc1` (stereo unspecified), the result was inactive. Consider `O=C1OCCC1Sc1nnc(-c2ccc(Cl)cc2Cl)o1` (stereo unspecified), for which the outcome was inactive. Turning to `CCCC(=O)C1=C(O)C(C(=O)OC)C(C)(C)CC1=Nc1ccncc1` (stereo unspecified), the molecule was called inactive. `Cc1cc(C(=O)COC(=O)c2ccc[nH]c2=O)c(C)n1-c1ccccc1`: the outcome was inactive. Regarding `COc1ccc(S(=O)(=O)N2CCOCC2)cc1NC(=O)COC(=O)CCS(=O)(=O)c1ccc(C)cc1`, the molecule was called inactive.

Consider `O=C(O)CCc1nc(-c2ccc(Cl)cc2)no1`, for which the call was inactive. With `NC(=O)c1sc2nc3c(c(-c4cccs4)c2c1N)CCCCC3`, the result was inactive. For the molecule `O=C1CC(c2cccs2)Cc2nc(NC(=O)C3CC3)ncc21` (stereo unspecified), the molecule was classed as inactive.

As for `O=C(Nc1ccc(Br)cc1)C1CC(O)CN1C(=O)OCc1ccccc1` (stereo unspecified), the result was inactive. Consider `CC(CN1CCCCC1)OC(=O)c1ccc2c(c1)OCO2` (stereo unspecified), for which the call was inactive. Turning to `COC(=O)C1=C(C(=O)c2ccccc2)C(c2ccccc2)n2nnnc2N1` (stereo unspecified), the molecule was called inactive. Under `Cc1ccc(NC(=O)/C=N/OCC(=O)NCc2ccccc2Cl)cc1` stands “inactive”; under `Cc1cc(N)nc(=O)n1C1CC(O)C(CO)O1` (stereo unspecified), “inactive”. For `CCOC(=O)/C=C(\C)Sc1cc(=O)oc2ccccc12`, the call was inactive. For `CCCNC(=O)N1CCN(S(=O)(=O)c2ccc(C)c(C)c2)CC1`, the result was inactive. With `COc1ccc(S(=O)(=O)N2CCCCCC2)cc1C(=O)OCc1cccc(OC)c1OC`, the result was inactive. Under `Cc1ccc(-n2nc(C(=O)NCc3ccc(C)o3)c3c4ccccc4n(C)c3c2=O)cc1` stands “inactive”; under `COc1ccc(OC)c(CCNC(=O)CCn2nc(C)c3c(C)n(-c4ccccc4)nc3c2=O)c1`, “inactive”; under `Cn1cc(CC(=O)NCCCN2CCCC2)c2ccccc21`, “inactive”. With `CCOC(=O)N1CCC(NC(=O)C2CCCN(Cc3nc(-c4cccc(Cl)c4)oc3C)C2)CC1` (stereo unspecified), the molecule was classed as inactive. For `NC(=O)OCC(COC(N)=O)c1ccccc1`, the call was inactive. Consider `O=C(CN1C(=O)c2ccccc2S1(=O)=O)c1ccccc1`, for which the outcome was inactive.

As for `COc1ccc(-n2cnc3c(cnn3CCC#N)c2=N)cc1`, the call was inactive. Consider `O=C(NC1CCCCC1)N1CCN(c2ccc([N+](=O)[O-])cc2)CC1`, for which the molecule was called inactive.

Consider `COc1ccc(CCNC(=O)c2nnn(-c3ccc4c(c3)OCCO4)c2N)cc1OC`, for which the call was inactive.

On to `Cc1ccccc1-n1nc(C)c2cc(C(=O)NC3CC3)sc21`, for which the call was inactive. Under `CC1CCN(CCOc2ccc(C(=O)c3ccccc3)cc2)CC1` stands “inactive”; under `O=C(Cn1ccc(C(F)(F)F)n1)Nc1cccc(S(=O)(=O)N2CCCCC2)c1`, “inactive”; under `O=C1C2CCCN2c2ccc(S(=O)(=O)N3CCOCC3)cc2N1Cc1ccccc1F` (stereo unspecified), “inactive”.

In the case of `Cn1c(CC(=O)Nc2ccc(F)cc2)nnc1SCC(=O)Nc1nncs1`, the call was inactive. For the molecule `Cc1ccccc1N(C(=O)c1snc(C(N)=O)c1N)C(C(=O)NC1CCCCC1)c1ccc(O)cc1` (stereo unspecified), the result was inactive. In the case of `N#CCN(N=Nc1ccccc1)c1ccccc1`, the result was inactive. As to `Cc1cc(/C=C2\Cc3ccccc3C2=O)c(C)n1-c1ccccc1`, the molecule was called inactive. Regarding `COC(=O)c1ccc(/C=C(/NC(=O)c2ccccc2)C(=O)N2CCOCC2)cc1`, the outcome was inactive.

As for `Cc1ccc(CCNC(=O)CCc2nc3ccccc3[nH]2)cc1`, the molecule was classed as inactive.

Turning to `CC(=O)Nc1ccc(OCC(O)CNC(C)C)cc1` (stereo unspecified), the molecule was classed as inactive. Consider `CC1=C(C)C(OCCCl)N(c2cc(O)c(Cl)cc2F)C1=O` (stereo unspecified), for which the molecule was called inactive. For the molecule `O=C(O)c1cccc(NC(=O)c2cn(-c3ccccc3)nc2-c2ccc(F)cc2)c1`, the call was inactive. With `N/C(=N\OC(=O)c1cccc(Br)c1)c1ccccn1`, the molecule was classed as inactive. Turning to `C/C(=N/NC(=O)c1cc(C2CC2)[nH]n1)c1cccs1`, the result was inactive.

As for `Cc1cc(C(=O)CSc2nnc(-c3cccs3)o2)c(C)n1-c1ccccc1`, the result was inactive. With `CN(Cc1ccc(F)cc1)C(=O)CN1CCN(S(=O)(=O)c2ccc3c(c2)OCCCO3)CC1`, the result was inactive. On to `COc1cc(N(C)C)c([N+](=O)[O-])cc1C(=O)N1CCN(Cc2ccccc2)CC1`, for which the result was inactive.

With `COc1ccc(CCNC(=O)CSc2ccsc2[N+](=O)[O-])cc1OC`, the result was inactive.

As to `CCOc1ccc(NC(=O)Cn2cc(C(=O)CC)c3ccccc32)cc1`, the result was inactive. Turning to `O=C(NC(Cc1c[nH]c2ccccc12)C(=O)Nc1ccc(F)c([N+](=O)[O-])c1)c1cccs1` (stereo unspecified), the molecule was classed as inactive. With `COc1ccc(/C=N/Nc2cc(OC)ncn2)cc1`, the molecule was called inactive. For the molecule `Cc1ccc(C)c(S(=O)(=O)N2CCN(CC(=O)N3CCc4ccccc4C3)CC2)c1`, the molecule was classed as inactive. On to `Cc1ccc(NC(=S)Nc2cccc(S(=O)(=O)Nc3c(C)n(C)n(-c4ccccc4)c3=O)c2)cc1`, for which the molecule was classed as inactive. Under `O=C1N[C@@H](Cc2c[nH]c3ccccc23)COC(=O)[C@H](Cc2ccc(F)cc2)C/C=C\C[C@H]1CC(=O)N(CCO)Cc1ccccc1` stands “inactive”; under `O=C(Nc1ccc(N2CCOCC2)cc1)c1cnccn1`, “inactive”; under `O=C(Nc1ccc(CN2CCOCC2)cc1)c1cc2ccccn2n1`, “inactive”. Turning to `CSc1nc(N)nc(SCC(=O)C23CC4CC(CC(C4)C2)C3)c1C#N`, the result was inactive. Regarding `COc1ccc(C2CC(C(F)(F)F)n3ncc(C(=O)NCc4cccnc4)c3N2)cc1OC` (stereo unspecified), the molecule was called inactive. For the molecule `O=C(CN1C(=O)c2ccccc2C1=O)NNC1=NS(=O)(=O)c2ccccc21`, the result was inactive.

Take `CCOc1cccc(CNc2nnnn2C)c1`: the call was inactive. For `Nc1nc2ccccc2n1C(=O)c1ccccc1`, the outcome was inactive. As to `CCCC(=O)NCCCc1nc2ccccc2n1C`, the result was inactive.

For the molecule `COc1ccc(/C=C/c2nc3ccccc3c(=O)o2)cc1`, the call was inactive.

As for `CC(C)(C)n1nc(-c2ccc(Cl)cc2)c2c(N)ncnc21`, the call was inactive. `O=C(CCNc1cccc(F)c1)c1cc2ccccc2o1`: the outcome was inactive. For the molecule `CCc1cc(=O)oc2c(CNCc3c(F)cccc3Cl)c(O)ccc12`, the result was inactive. In the case of `Cc1cc(N2CCCC2=O)cc(C)c1S(=O)(=O)Nc1c(C)nn(C)c1C`, the outcome was inactive. As for `O=C(C=C1SCCS1)/C=C/c1ccco1`, the molecule was called inactive.

Take `CC(C)(C)c1ccc(C(=O)Nc2nnc(SCC(=O)NCC3CCCO3)s2)cc1` (stereo unspecified): the outcome was inactive. Next, `Cc1cc(NC(=O)CSc2ccnc(=O)[nH]2)no1`: “inactive”; `CC(C)Cc1ccc([C@H](C)C(=O)O)cc1`: “inactive”; `CS(=O)(=O)N(CC(=O)Nc1ccc(F)cc1F)C1CCCCC1`: “inactive”. Regarding `O=C1CCC(C(=O)N2CCCCCC2)CN1CCc1ccc(Cl)cc1` (stereo unspecified), the molecule was classed as inactive. Under `S=C1SCN(Cc2ccccc2)CN1Cc1ccco1` stands “inactive”; under `O=C1/C(=C/c2cccnc2)SC(=S)N1Cc1ccco1`, “inactive”. Next, `CC(C)NC(=O)N(C)C[C@H]1Oc2c(NC(=O)Nc3ccc4c(c3)OCO4)cccc2C(=O)N([C@H](C)CO)C[C@@H]1C`: “inactive”. With `O=C1CCCN2N=C(SCC(=O)Nc3ccc(Br)cc3)SC2=N1`, the call was inactive.

Regarding `COc1ccc(S(=O)(=O)NCCc2csc(-c3cccnc3)n2)cc1`, the result was inactive.

With `CC1Cc2ccccc2N1c1ncnc(N)c1[N+](=O)[O-]` (stereo unspecified), the outcome was inactive.

On to `CC(=O)Nc1ccc(NC(=O)C(c2ccccc2)c2ccccc2)cc1`, for which the molecule was called inactive.

Turning to `O=C(Cc1ccc(Cl)cc1)NCC(=O)N1CCCCC1`, the molecule was called inactive. With `CCOC(=O)c1cn2nc(N3CCCC3)ccc2n1`, the molecule was classed as inactive.

As to `COc1cc(/C=N/NC(=O)c2cc(C34CC5CC(CC(C5)C3)C4)[nH]n2)ccc1O`, the result was inactive.

As to `COc1cc2cc(C(=O)Nc3ccc4c(c3)OCCO4)[nH]c2cc1OC`, the molecule was called inactive. As for `O=C(Nc1cc(S(=O)(=O)N2CCOCC2)ccc1Cl)c1ccncc1`, the molecule was classed as inactive. On to `COC(=O)[C@H](C)[C@H]1C[C@]1(C)[C@H](NC(=O)OCc1ccccc1)c1ccccc1`, for which the call was inactive.

For the molecule `COc1ccccc1N1CCN(CCCNC(=O)C2CCCN(c3ncnc4c3nc3n4CCCCC3)C2)CC1` (stereo unspecified), the call was inactive.

For the molecule `Cc1ccsc1/C=N/NC(=O)c1ccc2c(c1)OCCO2`, the molecule was called inactive. Next, `CC(=O)c1c(C)[nH]c(C(=O)Nc2ccc(C)cn2)c1C`: “inactive”; `CCOC(=O)c1sc(NC(=O)CNCc2ccccn2)c(C(=O)OCC)c1C`: “inactive”; `Cc1cccn2c(=O)c(C=NCCO)c(NCc3ccco3)nc12`: “inactive”. In the case of `Clc1ccccc1C1=Nn2c(nnc2-c2ccncc2)SC1`, the call was inactive. For the molecule `Cc1ccc(C(=O)Nc2cccc(C(F)(F)F)c2)cc1Nc1ncnc2nc[nH]c12`, the molecule was called inactive. Consider `c1cncc(CNc2ncnc3ccc(-c4ccoc4)cc23)c1`, for which the outcome was inactive. `Cc1sc2ncn(CC(=O)N3CCC(C(N)=O)CC3)c(=O)c2c1S(=O)(=O)N1CCOCC1`: the result was inactive. Regarding `Cc1ccc(N2CCN(C3=NC(=O)/C(=C\c4cn[nH]c4-c4ccccc4)S3)CC2)cc1`, the molecule was classed as inactive. Consider `CC1CCN(C(=O)/C(=C\c2cccs2)NC(=O)c2ccccc2)CC1`, for which the outcome was inactive. Consider `C=CCN(c1ccc(C(=O)Nc2ccc3c(c2)n(C)c(=O)n3C)cc1)S(C)(=O)=O`, for which the molecule was classed as inactive. As for `COC(=O)c1cccc(COC(=O)c2ccccc2NC(=O)c2ccco2)c1`, the molecule was classed as inactive. For `C[C@]12CC[C@@H]3c4ccc(OS(=O)(=O)O)cc4CC[C@H]3[C@@H]1CCC2=O`, the molecule was called inactive. Take `COc1ccccc1C(=O)NC(=O)CSc1nnc(N)s1`: the result was inactive. Next, `c1csc(CNc2ncnc3ccc(-c4ccoc4)cc23)c1`: “inactive”. Regarding `COc1ccc(C(=O)CSc2nnc(Cc3ccccc3)o2)cc1`, the molecule was classed as inactive. Next, `CC[C@H]1OC(=O)[C@H](C)[C@@H](O[C@H]2C[C@@](C)(OC)[C@@H](O)[C@H](C)O2)[C@H](C)[C@@H](O[C@@H]2O[C@H](C)C[C@H](N(C)C)[C@H]2O)[C@](C)(O)C[C@@H](C)C(=NOCOCCOC)[C@H](C)[C@@H](O)[C@]1(C)O`: “inactive”.
